Assay outcomes: PubChem, National Center for Advancing Translational Sciences (NCATS)
The entries come from a sample that favours hits as a whole.
CHX counter = Cycloheximide Counterscreen for Small Molecule Inhibitors of Shiga Toxin | cell reporter, cycloheximide protein synthesis inhibition counterscreen | max response, % | actives 12% (n = 300,000); in the data active = max response mostly above about 13%, no sharp cut-off; inactive = mostly below about 14%; note: read at 38.3 µM for the half of the compounds with a filed dose
Lassa entry inh = qHTS for Inhibitors of binding or entry into cells for Lassa Virus | Lassa virus pseudotype entry inhibition, cell reporter | Potency, µM (series often up to 37.9 µM), most hits filed as inhibitors | actives 1.2% (n = 300,000); calls by dose curve; tested in HEK293 cells; note: nearly all actives have a fitted effect of over 50% in size
Vaccinia mCherry = qHTS for Stage-Specific Inhibitors of Vaccinia Orthopoxvirus: mCherry Reporter Primary qHTS; Vaccinia virus mCherry reporter infection, fluorescence; Potency, µM (series often up to 36.5 µM), hits mostly inhibitors; actives 0.63% (n = 310,000); AID 720579, 2013; calls by dose curve; tested in A549 cells; note: nearly all actives have a fitted effect of over 35% in size
Shiga inhibitor = A qHTS for Small Molecule Inhibitors of Shiga Toxin; actives 9.2% (n = 290,000); Vero cells, Shiga toxin protein synthesis inhibition reporter; inhibition, % at 38.7 µM; AID 2315, 2010; in the data active = inhibition mostly above about 28%, no sharp cut-off; inactive = mostly below about 43%
Vaccinia Venus = qHTS for Stage-Specific Inhibitors of Vaccinia Orthopoxvirus: Venus Reporter Primary qHTS | Vaccinia virus Venus reporter expression, fluorescence | actives 0.46% (n = 330,000) | Potency, µM (top dose mostly 36.5 µM), most hits filed as inhibitors; calls by dose curve; tested in A549 cells; note: nearly all actives have a fitted effect of over 30% in size
MARV entry inh = qHTS for inhibitors of binding or entry into cells for Marburg Virus. Marburg virus pseudotyped entry inhibition, cell reporter. Potency, µM (doses to about 37.8 µM), usual class: inhibitors. actives 1.8% (n = 300,000). AID 540276, 2011; calls by dose curve; tested in HEK293 cells
Each line names hits and unclear results; the compound was inactive in the other large screens.

O=C(O)Cn1cc(/C=C2\SC(=O)N(c3ccccc3)C2=O)c2ccccc21	CHX counter 16
NS(=O)(=O)c1ccc(N/C=C/C(=O)c2ccc(Br)cc2)cc1	CHX counter 61, Shiga inhibitor 77, MARV entry inh inconclusive
CN(C(=O)Nc1ccc(Cl)cc1Cl)C1CCCC1	CHX counter 18.5, Shiga inhibitor 44.2 (no result: Lassa entry inh, Vaccinia mCherry, Vaccinia Venus, MARV entry inh)
CCOc1ccc(Nc2oc(-c3ccco3)nc2C#N)cc1	CHX counter 33, Vaccinia Venus inconclusive (no result: Vaccinia mCherry)
CC1=CC(=O)C(C(C)C)=C/C1=N/OC(=O)c1cccc([N+](=O)[O-])c1	none
CCCCc1ccc(NC(=O)NCc2ccccn2)cc1	CHX counter 15, Lassa entry inh inconclusive
CC(=O)Nc1ccc(N(C(=O)Cc2cccs2)C(C(=O)NC2CCCC2)c2ccncc2)cc1 (configuration not stated)	none
Fc1ccccc1-c1ccc(/C=N/Nc2nc3ccccc3[nH]2)o1	CHX counter 50, Lassa entry inh inconclusive, Shiga inhibitor 49, MARV entry inh inconclusive (no result: Vaccinia mCherry, Vaccinia Venus)
COc1ccc(NS(=O)(=O)c2cccc(C(=O)O)c2)cc1	none
O=C(Cc1ccc(F)cc1)NCc1ccc2c(c1)CCN2C(=O)c1ccc(F)cc1	Lassa entry inh inconclusive (no result: CHX counter, Shiga inhibitor, MARV entry inh)
COc1cc(C(=O)Oc2cccc(Nc3ncnc4ccccc34)c2)cc(OC)c1OC	Lassa entry inh inconclusive, MARV entry inh inconclusive
CC1S/C(=N/N=C2CCCCC2)NC1=O (configuration not stated)	CHX counter 30, MARV entry inh inconclusive
O=C(Nc1ccc2oc(-c3ccccc3F)nc2c1)c1ccccc1F	CHX counter 30, Shiga inhibitor 48, MARV entry inh inconclusive
Cc1c(C(=O)NC(C)c2ccccc2)sc2nc3n(c(=O)c12)CCCC3 (configuration not stated)	none (no result: CHX counter, Shiga inhibitor, MARV entry inh)
COc1cc(/C=C2\SC(N3CCC(C)CC3)=NC2=O)ccc1O	CHX counter 42, Lassa entry inh inconclusive, Vaccinia mCherry inconclusive, MARV entry inh inconclusive
COc1ccc(NC(=O)NNC(=O)COc2ccc3cc(Br)ccc3c2)cc1	Lassa entry inh inconclusive
CC1=C[C@@H](c2ccccc2)n2nc(N3C(=O)[C@H]4CC=CC[C@@H]4C3=O)nc2N1	none (no result: CHX counter, Lassa entry inh, Vaccinia mCherry, Shiga inhibitor, Vaccinia Venus)
CN(C)CCN(C(=O)c1ccc2ccccc2c1)c1nc2ccc(Br)cc2s1	CHX counter 16.4 (no result: Lassa entry inh, Vaccinia mCherry, Vaccinia Venus, MARV entry inh)
O=C(N1CCN(c2cccc(Cl)c2)CC1)C1(c2cccs2)CCOCC1	Lassa entry inh inconclusive, MARV entry inh inconclusive
O=C(O)C(C(=O)/C=C/c1ccco1)=C1SCCS1	CHX counter 27, Shiga inhibitor 74 (no result: Vaccinia mCherry)
COc1ccccc1C(=O)Nc1ccc(Br)cc1C	CHX counter 29.2, Shiga inhibitor 62.7, MARV entry inh inconclusive (no result: Lassa entry inh)
N#Cc1c(OCC(=O)c2ccccc2)nc2c(c1-c1ccco1)CCc1ccccc1-2	none (no result: Vaccinia mCherry, Vaccinia Venus)
CCC(OC(=O)c1nsc(Cl)c1Cl)C(=O)NCC1CCCO1 (configuration not stated)	none
COc1cc(/C=C2\CCC(C3CCCC3)C2=O)cc(OC)c1OC (configuration not stated)	MARV entry inh inconclusive
O=C(Cc1ccc(Br)cc1)N1CCCCCC1	CHX counter 46.5, Shiga inhibitor 60.3
CCOc1ccc(C(NC(=O)c2ccco2)c2ccc(OC)c(OC)c2)cc1 (configuration not stated)	Lassa entry inh inconclusive
COc1ccc(-c2ccc(SCc3ccccn3)nn2)cc1OC	CHX counter 29 (no result: Lassa entry inh, Vaccinia mCherry, Vaccinia Venus, MARV entry inh)
Cc1nc(C(=O)Nc2ccccc2)sc1C1(C)CC(c2cccnc2)=NO1 (configuration not stated)	CHX counter 25, Shiga inhibitor 42 (no result: Lassa entry inh, MARV entry inh)
CCCCc1ccc(NC(=S)NCCc2ccc(F)cc2)cc1	Lassa entry inh inconclusive, MARV entry inh inconclusive
COc1ccc2o/c(=N\O)c(C(=O)Nc3ccccc3OC)cc2c1	none
O=C(N/N=C/C(Br)=C/c1ccccc1)NC1CCCCC1	CHX counter 50, Shiga inhibitor 97
O=C(CCN1C(=O)c2ccccc2C1=O)N1CCCCCC1	CHX counter 13, Vaccinia Venus inconclusive (no result: Vaccinia mCherry)
Cc1oc(-c2ccccc2NC(=O)c2ccccc2)nc1CNC(=O)C1CC(=O)OC12CCCCC2 (configuration not stated)	none (no result: CHX counter, Lassa entry inh, Shiga inhibitor, MARV entry inh)
Cc1cc(C(=O)O)ccc1N/C=C1\CCCC(C)C1=O (configuration not stated)	Lassa entry inh 13µM, MARV entry inh 7.9µM (no result: Vaccinia mCherry)
CNC(=O)c1ccccc1NC(=O)c1c(O)c2c([nH]c1=O)CCCC2	Lassa entry inh inconclusive
Cc1ccc(-c2csc3ncnc(Sc4nnnn4C4CC4)c23)cc1	none (no result: CHX counter, Lassa entry inh, Shiga inhibitor, MARV entry inh)
CCC(=O)Nc1ccc2c(c1)Cc1cc(NC(=O)CC)ccc1-2	none (no result: Lassa entry inh, Vaccinia mCherry, Vaccinia Venus, MARV entry inh)
CC(=O)NC1CCCC(NC(C)=O)C1 (configuration not stated)	none (no result: CHX counter, Shiga inhibitor)
CCc1nnc(NC(=O)CCC(=O)N2CCN(c3cc(Cl)ccc3C)CC2)s1	none
Cc1nn(C)c(C(=O)NC(=S)Nc2ccccc2Br)c1Cl	CHX counter 21.8 (no result: Lassa entry inh, Vaccinia mCherry, Vaccinia Venus, MARV entry inh)
COc1ccccc1-c1n[nH]c(=S)n1-c1ccccc1	CHX counter 20
CCOC(=O)CC1C(=O)NCCN1C(=O)c1ccc(Cl)c(Cl)c1 (configuration not stated)	none
CCCc1cc(C(=O)Nc2c(C)nn(Cc3c(Cl)cccc3Cl)c2C)no1	Lassa entry inh 4µM, MARV entry inh inconclusive (no result: CHX counter, Shiga inhibitor)
O=C(COc1ccccc1[N+](=O)[O-])Nc1cccnc1	CHX counter 31, Lassa entry inh inconclusive, Shiga inhibitor 90
O=c1[nH]cncc1OCc1ccccc1	none (no result: CHX counter, Shiga inhibitor)
Cc1ccc(NC(=O)CSc2nccn2C)cc1F	MARV entry inh inconclusive
Cc1ccccc1CC(=O)Nc1cc(C(C)(C)C)on1	CHX counter 9.7
COc1ccccc1N/N=C/c1ccc2c(c1)OCO2	CHX counter 39 (no result: Vaccinia mCherry, Vaccinia Venus)
CCn1c(/C=C/c2ccccc2F)nc2ccccc2c1=O	CHX counter 17.7, Lassa entry inh inconclusive
CCc1nn(CC(=O)NCCc2ccc(Cl)cc2)c(=O)c2cc3c(OC)cccc3n12	none (no result: CHX counter, Lassa entry inh, Shiga inhibitor)
O=C(Nc1ccc(N2CCOCC2)c(Cl)c1)c1cc(F)c(F)cc1Cl	CHX counter 19
c1coc(-c2nnc(-c3ccco3)nn2)c1	CHX counter 46.5, Vaccinia mCherry inconclusive, Shiga inhibitor 42.6
CCOC(=O)c1cc(C)sc1NC(=O)CSc1nccn1C	CHX counter 50, Shiga inhibitor 111
Cn1cccc1/C=C1\SC(=S)N(Nc2ccccc2)C1=O	CHX counter 37, Shiga inhibitor 51 (no result: Lassa entry inh, Vaccinia mCherry, Vaccinia Venus, MARV entry inh)
Cc1ccc(N(C)S(=O)(=O)c2cccc(C(=O)Nc3nc4ccccc4[nH]3)c2)cc1	CHX counter 36, Lassa entry inh 16µM, Shiga inhibitor 39, Vaccinia Venus inconclusive, MARV entry inh 12µM
